# From PubChem BioAssay AID1159580 (chemical genetic matrix, 2015)
# Where “and” joins values, the source holds several entries; their conditions need not be identical. Equal entries are not always repeated. Screen size: about 5,500 compounds; about 2,000 (36%) were called active. Roughly 18% stayed inconclusive and do not appear here. Some of the results follow. A number with no mark means an inactive call. Cut-off read from the data, not from the text of the source: active = normalized growth mostly below about 0.91 (no sharp cut-off); inconclusive = no clear call, values can overlap the other calls; inactive = mostly above about 0.92.
# Test: chemical genetic growth profiling, strain panel (AID 1159580);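 note: tested at 20 µM; growth read once vehicle control cultures reached saturation at 30 °C; 1 = growth at the plate median or of vehicle wells; lower values mean less growth of the strain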
# Conditions: S. cerevisiae deletion strains, growth OD
# [1] = locus YBR229C, strain ROT2, hits give low values
# [2] = locus YDL101C, strain DUN1, hits give low values
# [3] = locus YDR150W, strain NUM1, hits give low values
# [4] = locus YEL061C, strain CIN8, hits give low values
# [5] = locus YGR078C, strain PAC10, hits give low values
# [6] = locus YHR030C, strain SLT2, hits give low values
# [7] = locus YJR043C, strain POL32, hits give low values
# [8] = locus YLR039C, strain RIC1, hits give low values
# [9] = locus YLR262C, strain YPT6, hits give low values
# [10] = locus YNL153C, strain GIM3, hits give low values
# [11] = locus YNL322C, strain KRE1, hits give low values
compound,measurement,setting,value
Nc1ccccc1C(=O)NCCc1ccc(Cl)cc1,normalized growth,"locus YAL013W, strain DEP1, hits give low values",0.979
same,normalized growth,[1],0.949
same,normalized growth,[2],0.987
same,normalized growth,"locus YDL134C, strain PPH21, hits give low values",0.949
same,normalized growth,[3],0.916
same,normalized growth,[4],0.956
same,normalized growth,[5],0.97
same,normalized growth,[6],0.773
same,normalized growth,"locus YHR087W, strain rtc3, hits give low values",0.927
same,normalized growth,"locus YJL187C, strain SWE1, hits give low values",0.928 (active)
same,normalized growth,[7],0.964
same,normalized growth,"locus YJR075W, strain HOC1, hits give low values",0.888 (active)
same,normalized growth,"locus YKL190W, strain CNB1, hits give low values",0.947
same,normalized growth,[8],0.969
same,normalized growth,"locus YLR058C, strain SHM2 (second series), hits give low values",0.961
same,normalized growth,"locus YLR085C, strain ARP6, hits give low values",0.832
same,normalized growth,[9],0.908
same,normalized growth,"locus YML094W, strain GIM5, hits give low values",0.938
same,normalized growth,"locus YMR219W, strain ESC1, hits give low values",0.962
same,normalized growth,"locus YMR263W, strain SAP30, hits give low values",0.997
same,normalized growth,"locus YNL128W, strain TEP1, hits give low values",0.993
same,normalized growth,[10],0.974
same,normalized growth,"locus YNL298W, strain CLA4 (second series), hits give low values",0.939
same,normalized growth,[11],0.963
same,normalized growth,"locus YNR030W, strain Alg12, hits give low values",0.942
same,normalized growth,"locus YPL055C, strain LGE1, hits give low values",1.08
same,normalized growth,"locus YPL241C, strain CIN2, hits give low values",0.902
same,normalized growth,"locus YPR135W, strain CTF4, hits give low values",0.767
C[N+]1(C)CCCC(OC(=O)C(O)(c2ccccc2)c2ccccc2)C1 (stereo not given),normalized growth,"locus YBR021W, strain FUR4, hits give low values",1.01
same,normalized growth,[1],1.01
same,normalized growth,"locus YCL029C, strain bik1, hits give low values",0.988
same,normalized growth,"locus YDL035C, strain GPR1, hits give low values",1.02
same,normalized growth,"locus YDL074C, strain BRE1, hits give low values",1.01
same,normalized growth,[2],0.999
same,normalized growth,"locus YDL185W, strain tfp1, hits give low values",0.961
same,normalized growth,"locus YDL192W, strain arf1, hits give low values",0.983
same,normalized growth,"locus YDR101C, strain arx1, hits give low values",1
same,normalized growth,[3],1
same,normalized growth,"locus YDR162C, strain NBP2, hits give low values",1.01
same,normalized growth,"locus YDR318W, strain mcm21, hits give low values",0.976
same,normalized growth,"locus YDR388W, hits give low values",0.997
same,normalized growth,"locus YDR502C, strain sam2, hits give low values",0.989
same,normalized growth,[4],0.999
same,normalized growth,"locus YER110C, hits give low values",0.968
same,normalized growth,"locus YER155C, strain BEM2, hits give low values",1
same,normalized growth,"locus YER167W, strain BCK2, hits give low values",0.995
same,normalized growth,"locus YGL078C, strain dbp3, hits give low values",0.976
same,normalized growth,"locus YGL086W, strain mad1, hits give low values",1.02
same,normalized growth,"locus YGL248W, strain PDE1, hits give low values",1
same,normalized growth,[5],1
same,normalized growth,"locus YGR135W, strain pre9, hits give low values",0.937
same,normalized growth,"locus YGR252W, strain gcn5, hits give low values",0.936
same,normalized growth,[6],1 and 1.03
same,normalized growth,"locus YHR079C, strain IRE1 (second series), hits give low values",0.982
same,normalized growth,"locus YHR079C, strain IRE1, hits give low values",1.02
same,normalized growth,"locus YHR094C, strain hxt1, hits give low values",0.996
same,normalized growth,"locus YHR129C, strain ARP1, hits give low values",1
same,normalized growth,"locus YHR200W, strain rpn10, hits give low values",0.975
same,normalized growth,"locus YIL066C, strain RNR3, hits give low values",1.01
same,normalized growth,"locus YIL073C, strain SPO22, hits give low values",0.937
same,normalized growth,"locus YIL125W, strain kgd1, hits give low values",0.997
same,normalized growth,"locus YIR030C, strain dcg1, hits give low values",0.978
same,normalized growth,"locus YJL095W, strain BCK1, hits give low values",0.969 and 1.02
same,normalized growth,"locus YJL134W, strain LCB3, hits give low values",1
same,normalized growth,"locus YJL168C, strain set2, hits give low values",0.998
same,normalized growth,"locus YJL187C, strain SWE1 (second series), hits give low values",1.01
same,normalized growth,[7],1.03
same,normalized growth,"locus YJR066W, strain TOR1, hits give low values",0.986
same,normalized growth,"locus YKL009W, strain mrt4, hits give low values",1
same,normalized growth,"locus YKL068W, hits give low values",0.991
same,normalized growth,"locus YKL085W, strain MDH1 (second series), hits give low values",0.97
same,normalized growth,"locus YKL085W, strain MDH1, hits give low values",0.97
same,normalized growth,"locus YKR001C, strain vps1, hits give low values",0.99
same,normalized growth,[8],0.94
same,normalized growth,"locus YLR058C, strain SHM2, hits give low values",0.998
same,normalized growth,"locus YLR102C, strain apc9, hits give low values",0.982
same,normalized growth,"locus YLR113W, strain HOG1, hits give low values",1.02
same,normalized growth,[9],0.979
same,normalized growth,"locus YLR268W, strain sec22, hits give low values",0.996
same,normalized growth,"locus YLR330W, strain CHS5, hits give low values",0.994
same,normalized growth,"locus YLR342W, strain FKS1 (second series), hits give low values",1.01
same,normalized growth,"locus YLR371W, strain rom2, hits give low values",0.985
same,normalized growth,"locus YLR418C, strain cdc73, hits give low values",0.969
same,normalized growth,"locus YML016C, strain PPZ1, hits give low values",1
same,normalized growth,"locus YML032C, strain rad52, hits give low values",0.996
same,normalized growth,"locus YML124C, strain tub3, hits give low values",0.991
same,normalized growth,"locus YMR078C, strain ctf18, hits give low values",0.97
same,normalized growth,"locus YMR223W, strain ubp8, hits give low values",0.951
same,normalized growth,"locus YMR307W, strain GAS1, hits give low values",1.03
same,normalized growth,"locus YNL067W, strain RPL9B, hits give low values",0.997
same,normalized growth,[10],1
same,normalized growth,"locus YNL183C, strain NPR1, hits give low values",0.983
same,normalized growth,"locus YNL233W, strain BNI4, hits give low values",0.997
same,normalized growth,"locus YNL250W, strain rad50, hits give low values",0.962
same,normalized growth,"locus YNL271C, strain bni1, hits give low values",0.981
same,normalized growth,"locus YNL298W, strain CLA4, hits give low values",0.968
same,normalized growth,"locus YNL307C, strain MCK1, hits give low values",0.981
same,normalized growth,[11],0.99
same,normalized growth,"locus YNR052C, strain pop2, hits give low values",0.975
same,normalized growth,"locus YOL006C, strain TOP1, hits give low values",0.969
same,normalized growth,"locus YOL012C, strain htz1",0.94
same,normalized growth,"locus YOL147C, strain pex11, hits give low values",0.993
same,normalized growth,"locus YOR061W, strain CKA2, hits give low values",0.999
same,normalized growth,"locus YOR069W, strain VPS5, hits give low values",1
same,normalized growth,"locus YOR136W, strain idh2, hits give low values",0.996
same,normalized growth,"locus YOR144C, strain elg1, hits give low values",0.993
same,normalized growth,"locus YOR184W, strain ser1, hits give low values",0.981
same,normalized growth,"locus YOR231W, strain MKK1, hits give low values",1.02
same,normalized growth,"locus YOR316C, strain cot1, hits give low values",0.983
same,normalized growth,"locus YPL256C, strain CLN2, hits give low values",1.03
same,normalized growth,"locus YPR119W, strain clb2, hits give low values",0.979
same,normalized growth,"locus YPR141C, strain kar3, hits give low values",0.983
same,normalized growth,"locus YPR163C, strain tif3, hits give low values",0.984
same,normalized growth,"locus YPR167C, strain met16, hits give low values",0.987
same,normalized growth,"strain wtn01, hits give low values",0.975
